Among the data in PubChem BioAssay (NCI) are growth values, retold here.

This is part of a sample that, as a whole, favours compounds with a hit. Of some 83,000 tested, about 20% had one in any assay.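 Step 1: grow cells in 96-well plates. Step 2: add test compound at a single concentration. Step 3: incubate 48 h. Step 4: record percent growth.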 A number with no mark means an inactive call. Activity calls are given as the source filed them. The calls were made as follows: active = growth percent below 10; inactive = the rest.

Common to all, as to assay: NCI-60 one-dose screen, 48 h (100 = growth as untreated, 0 = no growth, -100 = all killed)
Common to all, as to details: 10 µM

For test [1], the system named is HCT-15 colon.
Test [2] has as its system HT29 colon.
The test system of test [3] is SNB-75 CNS.
Test [4] deals with SNB-19 CNS.
Test [5] deals with U251 CNS.
The subject of test [6] is PC-3 prostate.
In test [7] the test system is SK-MEL-5 melanoma.
Test [8] concerns UACC-62 melanoma.
Test [9] has as its system LOX IMVI melanoma.
Test [10] concerns SK-MEL-28 melanoma.
Test [11] relates to SK-MEL-2 melanoma.
In test [12] the test system is EKVX NSCLC.
In test [13] the test system is SN12C renal.
Test [14] has as its system UO-31 renal.
Test [15] deals with TK-10 renal.
Test [16] has as its system ACHN renal.
Test [17] deals with CAKI-1 renal.
Test [18] deals with A498 renal.
For test [19], the system named is MOLT-4 leukemia.
Test [20] relates to CCRF-CEM leukemia.

As for `Oc1[nH]c2ccccc2c1/C=c1/cc2c(c(-c3ccc(C(F)(F)F)cc3)n1)=Nc1ccccc1-2`, the growth in [1] was 49.4%; in test [2], 20.2%; in test [3], 63.4%; in [4] it was 82.7%; in test [5] it was 60.1%; in test [6], 34.9%. The growth is 57.2% in [7]; 77% in test [8]; 60.5% in [9]; 52.8% in test [10]; 55.3% in test [11]; 52.1% in test [12]. The growth was 79.1% in test [13]; 56.1% in test [14]; 56.9% in test [15]; 32% in test [16]; 48.4% in [17]; 62.6% in test [18]. Also, in test [19], the growth is 29.6%.
Turning to `COc1ccc(C2=Cc3ccc(OC(C)=O)cc3OC2)cc1`, the growth in [1] was 82.4%; in test [2], 97.2%; in test [3], 107%; in [4], 98.8%; in test [5] it was 89.3%; in [6] it was 90.5%. Besides, the growth in test [7] is 90.6%; in test [8] it was 85.4%; in [9], 82.7%; in test [10], 112%; in [11], 97.5%; in test [12], 66.2%. Besides, the growth in test [13] is 87.2%; in test [14], 49.1%; in [15], 102%; in test [16], 80.8%; in test [17], 88.2%; in test [18] it was 82.2%. In addition, the growth in test [20] is 70.8%; in [19], 44.5%.
Consider `COc1ccccc1CNCCCN1C(=O)c2ccc3c4c(ccc(c24)C1=O)C(=O)N(CCCNCCNCCCN)C3=O`, for which the growth in test [1] was 90%; in [2] it was 6.6% (active); in [3], 28.4%; in test [4] it was 10.3%; in test [5] it was -1.05% (active); in [6], 42.1%. The growth in [7] was -31.7% (active); in test [8] it was 23.5%; in test [9] it was 6.84% (active); in [10], 25.4%; in test [11] it was 24.9%; in test [12] it was 37.9%. Also, the growth in [13] is 1.16% (active); in test [14] it was 77.3%; in [15] it was 60.6%; in [16], 51.5%; in [17] it was 87.8%; in test [18] it was 60.9%. In addition, in test [19], the growth is 1.36% (active).
As for `COc1cc(Cn2c(-c3ccccc3)c(Cl)c3c2-c2oncc2CC3)cc(OC)c1`, the growth is 80.8% in test [1]; 56.1% in test [2]; 94.8% in [3]; 85.3% in [4]; 37.3% in test [5]; 60.8% in test [6]. The growth in [7] was 109%; in [8] it was 55.4%; in test [9], 73.8%; in [10] it was 92.3%; in test [11], 75.3%; in test [12], 90.6%. Besides, the growth in test [13] is 92%; in test [14], -7.99% (active); in test [15] it was 104%; in [16] it was 69.2%; in test [17], 47.3%; in test [18], 26.5%. Also, the values for the growth in test [20] and in test [19] were 9.93% (active) and 5.45% (active), respectively.
As to `O=[N+]([O-])c1ccc(-c2nc(-c3ccccc3)c(-c3ccccc3)n2-c2ccccc2)cc1`, the growth is 12% in test [1]; 16.1% in test [2]; 80.4% in [3]; 65.9% in test [4]; 32.5% in [5]; -6.15% (active) in test [6]. For the same compound, the growth was 61.9% in test [7]; 30.9% in test [8]; 18.8% in test [9]; 67.6% in test [10]; -38.1% (active) in test [11]; 34.8% in [12]. The growth was 43.6% in [13]; -6.05% (active) in test [14]; 19% in test [16]; 48.1% in [17]; 41.3% in [18]; 1.03% (active) in test [20]. The growth in [19] is -44.6% (active).
With `O=C1c2cc(Cl)ccc2-c2c(O)cc(Cl)cc21`, the growth was 81.6% in test [1]; 95.1% in [2]; 81.2% in [3]; 59.8% in test [4]; 55.5% in [5]; 78% in test [6]. The growth in [7] is 53%; in test [8], 85%; in test [9] it was 52%; in [10], 106%; in test [11] it was 62.3%; in [12] it was 72.1%. Also, the growth in test [13] was 72.2%; in test [14], 49.6%; in [15], 114%; in [16] it was 66%; in test [17], 90.7%; in [18] it was 109%. For the same compound, the growth in [19] was 47.3%.
Turning to `COc1ccc(-c2n/c(=C\c3c(O)[nH]c4ccccc34)cc3c2=Nc2ccccc2-3)cc1`, the growth is 1.23% (active) in test [1]; -37.1% (active) in test [2]; 66.1% in test [3]; 63.1% in test [4]; -61.4% (active) in test [5]; 43.3% in test [6]. In addition, the growth in [7] is 70%; in [8], 87.3%; in test [9], 2.48% (active); in [10], -25.6% (active); in test [11] it was 84.5%; in test [12], 72.4%. In addition, the growth is 91.6% in test [13]; 58.3% in [14]; 97.5% in test [15]; 98.7% in test [16]; 71.6% in [17]; 56.2% in [18]. Also, the growth in [19] was 2.65% (active).
As for `COc1c(C)c(C)c(OC)c2c1[nH]c(=O)c1c3cccnc3cn21`, the growth in test [1] is 118%; in test [2], 104%; in test [3] it was 106%; in [4], 108%; in [5], 106%; in test [6], 97.3%. Moreover, the growth was 119% in test [7]; 98.4% in test [8]; 107% in test [9]; 125% in test [10]; 110% in test [11]; 100% in [12]. Besides, the growth in test [13] is 99.5%; in [14] it was 91.2%; in [15] it was 117%; in test [16], 114%; in test [17] it was 104%; in test [18] it was 120%. Besides, the growth in test [20] was 101%; in test [19], 99.4%.
